# The source made the active and inactive calls. Rule for the calls: active = hit-call score of the fitted dose curve at least 0.9, where 1 is the maximum; inactive = score below 0.9.
# Biological target: rat CYP2A1, Cyp2a1 (gene 24894) (UniProt P11711)
# Assay: NVS_ADME_rCYP2A1: NovaScreen (NVS) CYP450-related Enzyme Activity (ADME) Assay for rat CYP2A1 (AID 2283114)
# Experimental: NVS_ADME_rCYP2A1 is a biochemical, single-readout assay that uses extracted gene-proteins in a cell-free assay. Measurements were taken 0.75 hour after chemical dosing in a 96-well plate.NVS_ADME_rCYP2A1 is one of one assay component(s) measured or calculated from the NVS_ADME_rCYP2A1 assay. It is designed to make measurements of enzyme activity, a form of enzyme reporter, as detected with fluorescence intensity signals by Fluorescence technology.Data from the assay component NVS_ADME_rCYP2A1 was analyzed into 1 assay endpoint. This assay endpoint, NVS_ADME_rCYP2A1, was analyzed in the positive analysis fitting direction relative to Acetonitrile as the negative control and baseline of activity. Using a type of enzyme reporter, loss-of-signal activity can be used to understand changes in the enzymatic activity as they relate to the gene Cyp2a1. Furthermore, this assay endpoint can be referred to as a primary readout, because this assay has produced multiple assay endpoints where this one serves a enzymatic activity function. To generalize the intended target to other relatable targets, this assay endpoint is annotated to the cyp intended target family, where the subfamily is xenobiotic metabolism.
# Binding assays used specific radioligands (tritiated, iodinated) with non-radioactive competitive displacement ligands in agonist or antagonist protocols (as indicated) and various reference compounds and inhibitors to titrate specific binding to receptors and transporters. Most enzyme assays (CYPs, kinases, phosphatases, proteases, HDACs) used recombinant protein and specific substrates (fluorescence mostly, some colorimetric and radioactive) and inhibitors, followed by a biochemical separation of substrate and product. All assays for the biochemical HTS were initially run in duplicate at a single concentration (10 uM for CYP450 assays and 25 uM for all others). Assay-chemical combinations meeting a pre-defined threshold (e.g., 30% inhibition and other criteria defined below) were then run in singleton concentration-response format with maximum concentration of 20 uM for CYPs and 50 uM for all others. Each assay was run with positive and negative controls, and concurrent controls on every plate. The follow-up (secondary) screen tested active chemical-pairs in concentration series, as well as a few additional assays not tested in the primary screen, some selected negative inactives, and several cases re-run in the concentration series for confirmatory purposes.
# rat CYP2A1, Cyp2a1 (gene 24894), sequence (P11711 whole entry, looked up): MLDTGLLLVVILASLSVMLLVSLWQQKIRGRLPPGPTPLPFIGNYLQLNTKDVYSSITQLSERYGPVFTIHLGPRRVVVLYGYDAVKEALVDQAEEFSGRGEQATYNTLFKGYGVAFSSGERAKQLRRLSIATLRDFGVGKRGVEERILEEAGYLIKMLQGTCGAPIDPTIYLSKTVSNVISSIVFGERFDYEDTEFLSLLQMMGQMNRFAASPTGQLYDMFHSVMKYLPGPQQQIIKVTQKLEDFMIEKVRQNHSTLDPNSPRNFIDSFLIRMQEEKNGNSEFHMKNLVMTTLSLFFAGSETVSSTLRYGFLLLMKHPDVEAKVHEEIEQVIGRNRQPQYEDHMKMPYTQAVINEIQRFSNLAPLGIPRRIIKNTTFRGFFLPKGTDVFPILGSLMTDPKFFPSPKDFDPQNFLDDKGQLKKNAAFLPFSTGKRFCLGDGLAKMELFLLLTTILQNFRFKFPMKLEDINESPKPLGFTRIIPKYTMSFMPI
Structure (SMILES),AC50,outcome
CO/C=C(/C(=O)OC)c1ccccc1Oc1cc(Oc2ccccc2C#N)ncn1,3.83 µM (active),
CN(C)C(=S)SSC(=S)N(C)C,2.83 µM (active),
COc1ccc(C(c2ccc(OC)cc2)C(Cl)(Cl)Cl)cc1,,inactive
CC1COC(Cn2cncn2)(c2ccc(Oc3ccc(Cl)cc3)cc2Cl)O1 (stereo not drawn),0.14 µM (active),
CC1=C(C(=O)Nc2ccccc2)SCCO1,6.72 µM (active),
OC(c1ccc(Cl)cc1)(c1cncnc1)c1ccccc1Cl (stereo not drawn),4.33 µM (active),
Cc1ccc(-c2c(Cl)nc(C#N)n2S(=O)(=O)N(C)C)cc1,7.38 µM (active),
N#CC(CCc1ccc(Cl)cc1)(Cn1cncn1)c1ccccc1 (stereo not drawn),,inactive
CCCN(CCC)c1c([N+](=O)[O-])cc(S(N)(=O)=O)cc1[N+](=O)[O-],2.62 µM (active),
CCOC(=O)C(Cl)Cc1cc(-n2nc(C)n(C(F)F)c2=O)c(F)cc1Cl (stereo not drawn),,inactive
COC(=O)c1ccccc1C(=O)OC,,inactive
CCOC(=O)CC(SP(=S)(OC)OC)C(=O)OCC (stereo not drawn),5.52 µM (active),
CCOP(=S)(OCC)SCn1c(=O)oc2cc(Cl)ccc21,3.22 µM (active),
